{"source": "PubChem BioAssay AID376", "about": "(PDSP, 2006)", "note": "The campaign covered roughly 2,000 compounds. About 250 (12%) were called active. No stated cut-off is given here; in the data, active means hERG blockade below about -20% or above about 20%; inactive means in between. Only a selection was taken, and actives are over-represented in it overall."}
{"target": "Voltage-gated inwardly rectifying potassium channel KCNH2 (Homo sapiens) (UniProt Q12809)", "sequence (Q12809 whole entry, looked up)": "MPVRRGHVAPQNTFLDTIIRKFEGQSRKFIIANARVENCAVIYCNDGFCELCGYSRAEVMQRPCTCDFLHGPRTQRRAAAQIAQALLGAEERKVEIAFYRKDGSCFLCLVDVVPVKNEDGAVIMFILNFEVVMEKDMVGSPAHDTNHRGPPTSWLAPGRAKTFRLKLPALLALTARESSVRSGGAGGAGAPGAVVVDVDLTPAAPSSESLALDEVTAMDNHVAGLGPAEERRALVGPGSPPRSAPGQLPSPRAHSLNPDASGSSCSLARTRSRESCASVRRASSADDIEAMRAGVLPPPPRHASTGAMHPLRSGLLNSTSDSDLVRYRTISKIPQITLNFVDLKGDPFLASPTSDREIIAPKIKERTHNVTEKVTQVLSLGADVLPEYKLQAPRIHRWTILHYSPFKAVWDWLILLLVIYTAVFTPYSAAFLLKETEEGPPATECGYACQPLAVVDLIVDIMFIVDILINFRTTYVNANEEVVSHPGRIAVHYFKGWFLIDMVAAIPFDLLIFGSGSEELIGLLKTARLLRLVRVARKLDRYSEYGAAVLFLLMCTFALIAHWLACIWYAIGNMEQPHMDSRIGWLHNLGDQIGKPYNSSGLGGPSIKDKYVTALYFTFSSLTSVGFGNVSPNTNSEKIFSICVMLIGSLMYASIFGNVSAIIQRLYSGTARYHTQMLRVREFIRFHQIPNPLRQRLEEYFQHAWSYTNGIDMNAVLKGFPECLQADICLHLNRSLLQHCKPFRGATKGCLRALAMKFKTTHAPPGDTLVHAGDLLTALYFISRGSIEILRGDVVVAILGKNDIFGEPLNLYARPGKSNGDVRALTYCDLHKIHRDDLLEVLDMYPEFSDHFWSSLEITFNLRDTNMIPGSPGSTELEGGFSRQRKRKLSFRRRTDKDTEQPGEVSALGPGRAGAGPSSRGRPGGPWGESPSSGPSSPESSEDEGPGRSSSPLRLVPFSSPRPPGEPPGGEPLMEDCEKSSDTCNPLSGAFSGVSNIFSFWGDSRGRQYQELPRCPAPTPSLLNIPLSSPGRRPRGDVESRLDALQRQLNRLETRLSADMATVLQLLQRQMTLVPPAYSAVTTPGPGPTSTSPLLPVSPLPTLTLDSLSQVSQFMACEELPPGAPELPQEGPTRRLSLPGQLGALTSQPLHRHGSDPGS", "assay": "KCNH2 potassium channel function modulators, cell-based (AID 376);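 further: 0% = buffer alone and 100% = reference blocker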", "settings": "hERG-expressing cells, channel activity single-concentration screen; concentration not given here"}
{"smiles": "NCCc1c[nH]c2ccc(OC(=O)C(=O)O)cc12", "hERG blockade": "-28.9% (active)"}
{"smiles": "O=[As](O)(O)c1ccc(Cc2ccc([As](=O)(O)O)cc2)cc1", "hERG blockade": "-1.48% (inactive)"}
{"smiles": "CS(=N)(=O)CCC(N)P(=O)(O)O", "note": "(configuration not stated)", "hERG blockade": "-8.23% (inactive)"}
{"smiles": "NC(CP(=O)(O)O)C(=O)O", "note": "(configuration not stated)", "hERG blockade": "0.269% (inactive)"}
{"smiles": "NCCSC(c1ccccc1)c1ccccc1", "hERG blockade": "21.8% (active)"}
{"smiles": "C(=NCCN1CCOCC1)=NC1CCCCC1", "hERG blockade": "6.97% (inactive)"}
{"smiles": "N#CS.N=C=S.N=C=S.[Cu+2].[NH2-].[NH2-].[NH2-].[NH2-].c1ccc2ncccc2c1", "hERG blockade": "6.79% (inactive)"}
{"smiles": "Cc1ccc(S(=O)ON2CCC(C(=O)O)(c3ccccc3)CC2)cc1", "note": "(configuration not stated)", "hERG blockade": "4.76% (inactive)"}
{"smiles": "COc1ccc(CC2C(=O)NC(C)C(=O)N(C)C3C(=O)N(C)C(Cc4ccc(O)c(c4)Oc4ccc(cc4)C3O)C(=O)NC(C)C(=O)NC(C)C(=O)N2C)cc1", "note": "(configuration not stated)", "hERG blockade": "6.31% (inactive)"}
{"smiles": "O.O.[NH-]C1(C(=O)O)CCCC1.[NH-]C1(C(=O)O)CCCC1.[Ni+2]", "hERG blockade": "1.76% (inactive)"}
{"smiles": "OC(CN1CC1)C(O)CN1CC1", "note": "(configuration not stated)", "hERG blockade": "3.04% (inactive)"}
{"smiles": "COc1cc2c3cc1Oc1c(O)c(OC)cc4c1C(Cc1ccc(cc1)Oc1cc(ccc1O)CC3N(C)CC2)N(C)CC4", "note": "(configuration not stated)", "hERG blockade": "38.6% (active)"}
{"smiles": "NCCc1ccc(S(=O)(=O)O)cc1[N+](=O)[O-]", "hERG blockade": "2.55% (inactive)"}
{"smiles": "CCC1CN2CCc3cc(OC)c(OC)cc3C2CC1CC1NCCc2c1[nH]c1ccc(O)cc21", "note": "(configuration not stated)", "hERG blockade": "35.8% (active)"}
{"smiles": "CC(C)CC(=O)CC(O)C(Cl)(Cl)Cl", "note": "(configuration not stated)", "hERG blockade": "-17% (inactive)"}
{"smiles": "c1cc(CCN2CCCCC2)ccn1", "hERG blockade": "-7.49% (inactive)"}
{"smiles": "CN(C)CCCNc1c2c(nc3ccc(Cl)cc13)CCCC2", "hERG blockade": "65.9% (active)"}
{"smiles": "COc1cc2c(cc1OC)C13CC[N+]4(C)CC5=CCOC6CC(=O)N2C1C6C5CC34O", "note": "(configuration not stated)", "hERG blockade": "0.126% (inactive)"}
{"smiles": "O=P(O)(O)CCP(=O)(O)O", "hERG blockade": "-9.16% (inactive)"}
{"smiles": "O=S(=O)(O)C(=Cc1ccccc1)c1ccccc1", "note": "(tested in a mixture with another compound)", "hERG blockade": "-5.32% (inactive)"}
{"smiles": "COc1cc2ccccc2c2cc([N+](=O)[O-])oc12", "hERG blockade": "15.9% (inactive)"}
{"smiles": "CCCOC(=O)C1C2CCC(O2)C1C(=O)O", "note": "(configuration not stated)", "hERG blockade": "8.66% (inactive)"}
{"smiles": "CCC1(O)C(=O)OCc2c1cc1n(c2=O)Cc2cc3c(NC(=O)CN)cccc3nc2-1", "note": "(configuration not stated)", "hERG blockade": "7.93% (inactive)"}
{"smiles": "O=c1[nH]c2ccccc2n1CCCN1CCC(n2c(=O)[nH]c3cc(Cl)ccc32)CC1", "hERG blockade": "67.7% (active)"}
{"smiles": "Nc1nc2c(ncn2C2OC(CO)C(O)C2O)c(=[SH+])[nH]1.O=[N+]([O-])c1ccc(O)[c]([Hg])c1", "note": "(configuration not stated)", "hERG blockade": "5.92% (inactive)"}
{"smiles": "CC(C)CCC1(CCN)C(=O)NC(=O)NC1=O", "hERG blockade": "-21.5% (active)"}
{"smiles": "CC1=NN(c2ccccc2)C(=O)C1N=Nc1ccc([As](=O)(O)O)c(O)c1", "note": "(configuration not stated)", "hERG blockade": "32.9% (active)"}
{"smiles": "CC1CCC2(NC1)OC1CC3C4CC=C5CC(O)CCC5(C)C4CCC3(C)C1C2C", "note": "(configuration not stated)", "hERG blockade": "5.44% (inactive)"}
{"smiles": "COC(=O)c1c(C)ccc2c(O)c3c(cc12)C(=O)c1c2c(cc(O)c1C3=O)C1(C)OC(C)(O2)C(O)C(N(C)C)C1O", "note": "(configuration not stated)", "hERG blockade": "18.8% (inactive)"}
{"smiles": "CC1=NN(c2ccc(S(=O)(=O)O)cc2C)C(=[OH+])C1N=Nc1cc(S(=O)(=O)[O-])ccc1C(=O)O.[Cr].[OH-]", "note": "(configuration not stated)", "hERG blockade": "-5.52% (inactive)"}
{"smiles": "O=C(O)C(Br)C(Br)C(=O)O", "note": "(configuration not stated)", "hERG blockade": "10.9% (inactive)"}
{"smiles": "O=C(O)c1cc(N=Nc2ccc([As](=O)(O)O)cc2)ccc1O", "hERG blockade": "3.08% (inactive)"}
{"smiles": "CC(Br)CN(CC(C)Br)c1ccc2c(c1)Cc1ccccc1-2", "note": "(configuration not stated)", "hERG blockade": "3.41% (inactive)"}
{"smiles": "ClCC[N+]12CC[N+](CCCl)(CC1)C2", "note": "(tested in a mixture with another compound)", "hERG blockade": "11.5% (inactive)"}
{"smiles": "c1cncc(CNCCN2CCNCC2)c1", "hERG blockade": "-8.8% (inactive)"}
{"smiles": "Nc1c(C(=O)Nc2ccc([As](=O)(O)O)cc2)cnc2nnnn12", "hERG blockade": "6.38% (inactive)"}
{"smiles": "O=C(O)Cc1ccc([N+](=O)[O-])cc1[N+](=O)[O-]", "hERG blockade": "-15.6% (inactive)"}
{"smiles": "O=C(O)CSCC(=O)O", "hERG blockade": "-1.83% (inactive)"}
{"smiles": "CC12CN(CC[N+](C)(C)C)CC1(C)C1CCC2O1", "note": "(configuration not stated)", "hERG blockade": "-0.461% (inactive)"}
{"smiles": "COC([CH2][Hg][n]1cnc2c1c(=O)n(C)c(=O)n2C)CN1C(=O)c2ccccc2S1(=O)=O", "note": "(configuration not stated)", "hERG blockade": "-10.9% (inactive)"}
{"smiles": "Cn1c(=O)c2[nH]cnc2n(C)c1=O.[CH2-]C(Cc1cccc2cc(C(=O)O)c(=O)oc12)OC.[Hg+2].[OH-]", "note": "(configuration not stated)", "hERG blockade": "-6.48% (inactive)"}
{"smiles": "O=C(O)C(O)(c1ccc(-c2ccccc2)cc1)c1ccc(-c2ccccc2)cc1", "hERG blockade": "33.6% (active)"}
{"smiles": "CC(O)CN(CCN(CC(C)O)CC(C)O)CC(C)O.O=[N+]([O-])[O-].[Cu+2]", "note": "(configuration not stated)", "hERG blockade": "13.4% (inactive)"}
{"smiles": "CCC(O)(C(=O)O)c1cc2n(c(=O)c1CO)Cc1cc3ccccc3nc1-2", "note": "(configuration not stated)", "hERG blockade": "-3.09% (inactive)"}
{"smiles": "O=[As](O)(O)c1ccc2nc3cc([As](=O)(O)O)ccc3nc2c1", "hERG blockade": "6.6% (inactive)"}
{"smiles": "CS(=O)(=O)OC1CN2CCC1CC2", "note": "(configuration not stated)", "hERG blockade": "-24.5% (active)"}
{"smiles": "CC(C)=CC1C(C(=O)OCc2cc3c(cc2Cl)OCO3)C1(C)C", "note": "(configuration not stated)", "hERG blockade": "1.35% (inactive)"}
{"smiles": "COC(=O)C1c2cc3c(c(O)c2C(O)CC1(C)O)C(=O)c1c(O)cc2c(c1C3=O)OC1OC2(C)C(O)C(N(C)C)C1O", "note": "(configuration not stated)", "hERG blockade": "18.4% (inactive)"}
{"smiles": "COc1ccc(CC(N)c2ccc(OC)cc2)cc1", "note": "(configuration not stated)", "hERG blockade": "16.9% (inactive)"}
{"smiles": "O=C(O)C[O][Sb][O]CC(=O)O", "hERG blockade": "2.23% (inactive)"}
{"smiles": "CC(=O)OC1=CC2=CCC3C4CCC(=O)C4(C)CC(=O)C3(S)C2(C)CC1", "note": "(configuration not stated)", "hERG blockade": "-3.78% (inactive)"}
{"smiles": "CC(CN(C)C)C(C#N)(c1ccccc1)c1ccccc1", "note": "(configuration not stated)", "hERG blockade": "3.3% (inactive)"}
{"smiles": "Cc1ccc(OP(=O)(Oc2ccc(C)cc2)N2C=Cc3ccccc3C2C#N)cc1", "note": "(configuration not stated)", "hERG blockade": "0.907% (inactive)"}
{"smiles": "O=[As](O)(O)c1ccc(NCc2ccccc2)cc1", "hERG blockade": "-4.95% (inactive)"}
{"smiles": "O=C(O)CNC(=O)c1ccc([As](=O)(O)O)cc1", "hERG blockade": "-21.5% (active)"}
{"smiles": "Oc1ccc(C(O)C2CCCCN2)cc1O", "note": "(configuration not stated)", "hERG blockade": "1.5% (inactive)"}
{"smiles": "CCNCCC1(CC)C(=O)NC(=O)NC1=O", "hERG blockade": "-21.7% (active)"}
{"smiles": "CC12CCC(O)CC1CCC1C2CCC2(C)C(C(=O)CC(O)C(F)(F)F)CCC12", "note": "(configuration not stated)", "hERG blockade": "-1.73% (inactive)"}
{"smiles": "COc1cc2cc(c1Cl)N(C)C(=O)CC(OC(=O)C(C)C)C1(C)OC1C(C)C1CC(O)(NC(=O)O1)C(OC)C=CC=C(C)C2", "note": "(configuration not stated)", "hERG blockade": "33% (active)"}
{"smiles": "NC1(P(=O)(O)O)CCCCC1", "hERG blockade": "-4.89% (inactive)"}
{"smiles": "CC1(C)CC(=N[N-]C(N)=[SH+])CC(C)(C)N1.CC1(C)CC(=N[N-]C(N)=[SH+])CC(C)(C)N1.[Ni]", "hERG blockade": "-0.871% (inactive)"}
{"smiles": "O=C(CC(c1ccccc1)c1c(O)c2ccccc2oc1=O)c1ccccc1", "note": "(configuration not stated)", "hERG blockade": "22.2% (active)"}
